# Laboratory results from paper PMC11006913.
# Where a chain is given by its changes, count along the chain named.
# Assays:
# Experiment in all cases: PBM; 200 nM protein, PBS
# Settings in all cases: dsDNA, one strand shown
# VENTX [1] = target: T1, VENTX (Homo sapiens, UniProt O95231 78-163, R121Q)
# T1 sequence: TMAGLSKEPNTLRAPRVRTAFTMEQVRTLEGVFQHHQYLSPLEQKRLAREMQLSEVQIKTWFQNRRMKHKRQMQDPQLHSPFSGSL
# HOXB9 [2] = target: HOXB9 (Homo sapiens, UniProt P17482 171-250, T197M)
# HOXC9 [3] = target: HOXC9 (Homo sapiens, UniProt P31274 178-260, K195R)
# VENTX [4] = target: T2, VENTX (Homo sapiens, UniProt O95231 78-163)
# T2 sequence: T1 sequence with Q44R
# VENTX [5] = target: T3, VENTX (Homo sapiens, UniProt O95231 78-163, Y115F)
# T3 sequence: T1 sequence with Y38F, Q44R
# HOXB9 [6] = target: HOXB9 (Homo sapiens, UniProt P17482 171-250)
# HOXC9 [7] = target: HOXC9 (Homo sapiens, UniProt P31274 178-260)
# ALX3 [8] = target: ALX3 (Homo sapiens, UniProt O95076 139-225, N203Q)
# HOXC9 [9] = target: HOXC9 (Homo sapiens, UniProt P31274 178-260, R193K)
# ALX3 [10] = target: ALX3 (Homo sapiens, UniProt O95076 139-225)
# VAX1 [11] = target: VAX1 (Homo sapiens, UniProt Q5SQQ9 86-172)
# ALX3 [12] = target: ALX3 (Homo sapiens, UniProt O95076 139-225, L168Q)
# HOXB9 [13] = target: HOXB9 (Homo sapiens, UniProt P17482 171-250, R186Q)
# HOXC9 [14] = target: HOXC9 (Homo sapiens, UniProt P31274 178-260, R222W)
# ALX3 [15] = target: ALX3 (Homo sapiens, UniProt O95076 139-225, L168V)
# VAX1 [16] = target: VAX1 (Homo sapiens, UniProt Q5SQQ9 86-172, T142I)
# ALX3 [17] = target: ALX3 (Homo sapiens, UniProt O95076 139-225, N203S)
# VAX1 [18] = target: VAX1 (Homo sapiens, UniProt Q5SQQ9 86-172, K157R)
# HOXA4 [19] = target: HOXA4 (Homo sapiens, UniProt Q00056 201-287, W262R)
# PRRX1 [20] = target: PRRX1 (Homo sapiens, UniProt P54821 80-166, F113S)
# HOXA4 [21] = target: HOXA4 (Homo sapiens, UniProt Q00056 201-287, R217L)
# HOXA4 [22] = target: HOXA4 (Homo sapiens, UniProt Q00056 201-287)
# HOXA4 [23] = target: HOXA4 (Homo sapiens, UniProt Q00056 201-287, W262F)
# PRRX1 [24] = target: PRRX1 (Homo sapiens, UniProt P54821 80-166)
# HOXA7 [25] = target: HOXA7 (Homo sapiens, UniProt P31268 116-202)
# HOXC10 [26] = target: HOXC10 (Homo sapiens, UniProt Q9NYD6 254-340)
# HOXB6 [27] = target: HOXB6 (Homo sapiens, UniProt P17509 132-218, K202E)
# HOXC10 [28] = target: HOXC10 (Homo sapiens, UniProt Q9NYD6 254-340, K271E)
# HOXA7 [29] = target: HOXA7 (Homo sapiens, UniProt P31268 116-202, W177C)
# HOXB6 [30] = target: HOXB6 (Homo sapiens, UniProt P17509 132-218)
# Sequence of HOXB6 (Homo sapiens, UniProt P17509 132-218) (P17509 132-218): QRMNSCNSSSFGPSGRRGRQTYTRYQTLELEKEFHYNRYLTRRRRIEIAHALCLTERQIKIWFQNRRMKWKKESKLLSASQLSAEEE
# Sequence of HOXC9 (Homo sapiens, UniProt P31274 178-260) (P31274 178-260): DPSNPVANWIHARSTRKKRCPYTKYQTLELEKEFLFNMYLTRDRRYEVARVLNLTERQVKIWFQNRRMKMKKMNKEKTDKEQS
# Sequence of HOXB9 (Homo sapiens, UniProt P17482 171-250, R186Q) (P17482 171-250 R186Q): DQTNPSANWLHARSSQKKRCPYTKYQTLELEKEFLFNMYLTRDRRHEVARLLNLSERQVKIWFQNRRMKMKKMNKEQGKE
# Sequence of HOXB9 (Homo sapiens, UniProt P17482 171-250) (P17482 171-250): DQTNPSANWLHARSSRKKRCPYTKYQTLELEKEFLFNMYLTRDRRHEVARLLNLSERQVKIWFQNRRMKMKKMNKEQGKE
# Sequence of HOXB9 (Homo sapiens, UniProt P17482 171-250, T197M) (P17482 171-250 T197M): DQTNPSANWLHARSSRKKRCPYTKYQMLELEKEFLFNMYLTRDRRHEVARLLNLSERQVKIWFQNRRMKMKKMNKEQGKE
# Sequence of HOXC9 (Homo sapiens, UniProt P31274 178-260, R193K) (P31274 178-260 R193K): as the sequence (P31274 178-260) above, with R16K counted along it
# Sequence of HOXC9 (Homo sapiens, UniProt P31274 178-260, K195R) (P31274 178-260 K195R): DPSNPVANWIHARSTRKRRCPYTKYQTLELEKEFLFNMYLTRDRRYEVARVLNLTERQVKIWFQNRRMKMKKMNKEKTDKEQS
# Sequence of HOXC9 (Homo sapiens, UniProt P31274 178-260, R222W) (P31274 178-260 R222W): as the sequence (P31274 178-260) above, with R45W counted along it
# Sequence of VAX1 (Homo sapiens, UniProt Q5SQQ9 86-172, T142I) (Q5SQQ9 86-172 T142I): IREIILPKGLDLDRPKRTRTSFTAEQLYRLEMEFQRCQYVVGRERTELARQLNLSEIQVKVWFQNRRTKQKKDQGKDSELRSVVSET
# Sequence of HOXA7 (Homo sapiens, UniProt P31268 116-202, W177C) (P31268 116-202 W177C): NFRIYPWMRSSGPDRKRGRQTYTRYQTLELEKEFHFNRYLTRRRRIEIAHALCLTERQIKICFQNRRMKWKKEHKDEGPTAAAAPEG
# Sequence of HOXA4 (Homo sapiens, UniProt Q00056 201-287) (Q00056 201-287): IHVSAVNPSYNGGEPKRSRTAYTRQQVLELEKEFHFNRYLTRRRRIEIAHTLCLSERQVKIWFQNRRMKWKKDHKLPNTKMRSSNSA
# Sequence of ALX3 (Homo sapiens, UniProt O95076 139-225, L168V) (O95076 139-225 L168V): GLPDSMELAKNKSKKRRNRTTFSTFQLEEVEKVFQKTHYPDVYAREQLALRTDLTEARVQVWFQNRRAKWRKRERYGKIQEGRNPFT
# Sequence of HOXA4 (Homo sapiens, UniProt Q00056 201-287, W262R) (Q00056 201-287 W262R): as the sequence (Q00056 201-287) above, with W62R counted along it
# Sequence of VAX1 (Homo sapiens, UniProt Q5SQQ9 86-172, K157R) (Q5SQQ9 86-172 K157R): as the sequence (Q5SQQ9 86-172 T142I) above, with I57T, K72R counted along it
# Sequence of ALX3 (Homo sapiens, UniProt O95076 139-225, N203Q) (O95076 139-225 N203Q): as the sequence (O95076 139-225 L168V) above, with V30L, N65Q counted along it
# Sequence of PRRX1 (Homo sapiens, UniProt P54821 80-166, F113S) (P54821 80-166 F113S): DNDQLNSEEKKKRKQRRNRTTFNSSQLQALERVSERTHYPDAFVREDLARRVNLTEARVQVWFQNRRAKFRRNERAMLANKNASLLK
# Sequence of ALX3 (Homo sapiens, UniProt O95076 139-225, L168Q) (O95076 139-225 L168Q): as the sequence (O95076 139-225 L168V) above, with V30Q counted along it
# Sequence of HOXC10 (Homo sapiens, UniProt Q9NYD6 254-340) (Q9NYD6 254-340): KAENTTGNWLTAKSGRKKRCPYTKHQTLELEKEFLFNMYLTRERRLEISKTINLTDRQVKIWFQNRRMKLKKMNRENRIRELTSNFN
# Sequence of ALX3 (Homo sapiens, UniProt O95076 139-225) (O95076 139-225): as the sequence (O95076 139-225 L168V) above, with V30L counted along it
# Sequence of ALX3 (Homo sapiens, UniProt O95076 139-225, N203S) (O95076 139-225 N203S): as the sequence (O95076 139-225 L168V) above, with V30L, N65S counted along it
# Sequence of HOXA7 (Homo sapiens, UniProt P31268 116-202) (P31268 116-202): as the sequence (P31268 116-202 W177C) above, with C62W counted along it
# Sequence of PRRX1 (Homo sapiens, UniProt P54821 80-166) (P54821 80-166): as the sequence (P54821 80-166 F113S) above, with S34F counted along it
# Sequence of HOXA4 (Homo sapiens, UniProt Q00056 201-287, W262F) (Q00056 201-287 W262F): as the sequence (Q00056 201-287) above, with W62F counted along it
# Sequence of HOXA4 (Homo sapiens, UniProt Q00056 201-287, R217L) (Q00056 201-287 R217L): as the sequence (Q00056 201-287) above, with R17L counted along it
# Sequence of HOXC10 (Homo sapiens, UniProt Q9NYD6 254-340, K271E) (Q9NYD6 254-340 K271E): as the sequence (Q9NYD6 254-340) above, with K18E counted along it
# Sequence of HOXB6 (Homo sapiens, UniProt P17509 132-218, K202E) (P17509 132-218 K202E): as the sequence (P17509 132-218) above, with K71E counted along it
# Sequence of VAX1 (Homo sapiens, UniProt Q5SQQ9 86-172) (Q5SQQ9 86-172): as the sequence (Q5SQQ9 86-172 T142I) above, with I57T counted along it
sequence,measurement,setting,value
CGAGCGAC,binding signal,VENTX [1],"8.03 upbm affinity estimate (log intensity, higher = more binding, comparable within an allelic series)"
same,binding signal,HOXB9 [2],"8.47 upbm affinity estimate (log intensity, higher = more binding, comparable within an allelic series)"
same,binding signal,HOXC9 [3],"9.58 upbm affinity estimate (log intensity, higher = more binding, comparable within an allelic series)"
same,binding signal,VENTX [4],"7.84 upbm affinity estimate (log intensity, higher = more binding, comparable within an allelic series)"
same,binding signal,VENTX [5],"8.14 upbm affinity estimate (log intensity, higher = more binding, comparable within an allelic series)"
same,binding signal,HOXB9 [6],"8.38 upbm affinity estimate (log intensity, higher = more binding, comparable within an allelic series)"
same,binding signal,HOXC9 [7],"9.72 upbm affinity estimate (log intensity, higher = more binding, comparable within an allelic series)"
same,binding signal,ALX3 [8],"7.8 upbm affinity estimate (log intensity, higher = more binding, comparable within an allelic series)"
same,binding signal,HOXC9 [9],"9.67 upbm affinity estimate (log intensity, higher = more binding, comparable within an allelic series)"
same,binding signal,ALX3 [10],"7.63 upbm affinity estimate (log intensity, higher = more binding, comparable within an allelic series)"
same,binding signal,VAX1 [11],"7.11 upbm affinity estimate (log intensity, higher = more binding, comparable within an allelic series)"
same,binding signal,ALX3 [12],"7.78 upbm affinity estimate (log intensity, higher = more binding, comparable within an allelic series)"
same,binding signal,HOXB9 [13],"8.41 upbm affinity estimate (log intensity, higher = more binding, comparable within an allelic series)"
same,binding signal,HOXC9 [14],"9.73 upbm affinity estimate (log intensity, higher = more binding, comparable within an allelic series)"
same,binding signal,ALX3 [15],"7.74 upbm affinity estimate (log intensity, higher = more binding, comparable within an allelic series)"
same,binding signal,VAX1 [16],"7.15 upbm affinity estimate (log intensity, higher = more binding, comparable within an allelic series)"
same,binding signal,ALX3 [17],"7.82 upbm affinity estimate (log intensity, higher = more binding, comparable within an allelic series)"
same,binding signal,VAX1 [18],"7.05 upbm affinity estimate (log intensity, higher = more binding, comparable within an allelic series)"
CCCTTCCG,binding signal,VENTX [1],"8.08 upbm affinity estimate (log intensity, higher = more binding, comparable within an allelic series)"
same,binding signal,HOXA4 [19],"9.79 upbm affinity estimate (log intensity, higher = more binding, comparable within an allelic series)"
same,binding signal,VENTX [4],"8.37 upbm affinity estimate (log intensity, higher = more binding, comparable within an allelic series)"
same,binding signal,PRRX1 [20],"9.35 upbm affinity estimate (log intensity, higher = more binding, comparable within an allelic series)"
same,binding signal,VENTX [5],"8.15 upbm affinity estimate (log intensity, higher = more binding, comparable within an allelic series)"
same,binding signal,HOXA4 [21],"9.96 upbm affinity estimate (log intensity, higher = more binding, comparable within an allelic series)"
same,binding signal,HOXA4 [22],"10 upbm affinity estimate (log intensity, higher = more binding, comparable within an allelic series)"
same,binding signal,HOXA4 [23],"10 upbm affinity estimate (log intensity, higher = more binding, comparable within an allelic series)"
same,binding signal,PRRX1 [24],"9.49 upbm affinity estimate (log intensity, higher = more binding, comparable within an allelic series)"
GCCATTAA,binding signal,VENTX [1],"11.8 upbm affinity estimate (log intensity, higher = more binding, comparable within an allelic series)"
same,binding signal,HOXB9 [2],"10.1 upbm affinity estimate (log intensity, higher = more binding, comparable within an allelic series)"
same,binding signal,HOXC9 [3],"12.9 upbm affinity estimate (log intensity, higher = more binding, comparable within an allelic series)"
same,binding signal,VENTX [4],"12.3 upbm affinity estimate (log intensity, higher = more binding, comparable within an allelic series)"
same,binding signal,HOXA7 [25],"11.9 upbm affinity estimate (log intensity, higher = more binding, comparable within an allelic series)"
same,binding signal,HOXC10 [26],"12.3 upbm affinity estimate (log intensity, higher = more binding, comparable within an allelic series)"
same,binding signal,VENTX [5],"11.6 upbm affinity estimate (log intensity, higher = more binding, comparable within an allelic series)"
same,binding signal,HOXB6 [27],"10 upbm affinity estimate (log intensity, higher = more binding, comparable within an allelic series)"
same,binding signal,HOXB9 [6],"12.2 upbm affinity estimate (log intensity, higher = more binding, comparable within an allelic series)"
same,binding signal,HOXC9 [7],"13 upbm affinity estimate (log intensity, higher = more binding, comparable within an allelic series)"
same,binding signal,HOXC9 [9],"12.8 upbm affinity estimate (log intensity, higher = more binding, comparable within an allelic series)"
same,binding signal,HOXC10 [28],"12.2 upbm affinity estimate (log intensity, higher = more binding, comparable within an allelic series)"
same,binding signal,HOXB9 [13],"12 upbm affinity estimate (log intensity, higher = more binding, comparable within an allelic series)"
same,binding signal,HOXC9 [14],"10.9 upbm affinity estimate (log intensity, higher = more binding, comparable within an allelic series)"
same,binding signal,HOXA7 [29],"8.78 upbm affinity estimate (log intensity, higher = more binding, comparable within an allelic series)"
same,binding signal,HOXB6 [30],"12.2 upbm affinity estimate (log intensity, higher = more binding, comparable within an allelic series)"
ACCTATTA,binding signal,VENTX [1],"11.4 upbm affinity estimate (log intensity, higher = more binding, comparable within an allelic series)"
same,binding signal,VENTX [4],"12 upbm affinity estimate (log intensity, higher = more binding, comparable within an allelic series)"
same,binding signal,VENTX [5],"11.1 upbm affinity estimate (log intensity, higher = more binding, comparable within an allelic series)"
GTCCACGA,binding signal,VENTX [1],"8.05 upbm affinity estimate (log intensity, higher = more binding, comparable within an allelic series)"
same,binding signal,VENTX [4],"7.92 upbm affinity estimate (log intensity, higher = more binding, comparable within an allelic series)"
same,binding signal,VENTX [5],"7.98 upbm affinity estimate (log intensity, higher = more binding, comparable within an allelic series)"
